The record followed here is PubChem BioAssay (NCATS).

Unmarked numbers belong to inactive results. Records with an inconclusive call do not appear. Calls of active or inactive are those of the source. Unless noted, calls come from the whole dose curve; as a rule, active = well fitted curve in either direction with a large enough effect (not every such curve was filed as active); inconclusive = small, poorly fitted or top-dose-only effect, or another doubt; inactive = flat fitted curve, though single readings scatter.

A short description of experiment [1]: AP1 Signaling Pathway (AID 357).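 Note: ME-180 reporter cells stimulated with EGF at its EC50 level; % is set by controls: 0 for no effect and ±100 for the full control effect.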 The settings on record: ME-180 AP-1-bla reporter, EGF-induced, beta-lactamase ratio, 5 h; at 17.2 µM (top of the series) unless noted. Summed up:
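Cells are seeded overnight, exposed to compound titrations and an EC50 level of EGF for 5 hours at 37 °C, then loaded with CCF4 dye for 2.5 hours. Beta-lactamase activity under the AP-1 element is read as a blue/green ratio.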

Experiment [2] can be described thus: Stat Signaling Pathway (AID 446).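 Note: ME-180 cervical cancer cells given 40 pM IL-6 alongside compound; SIE-controlled beta-lactamase reporter measured as 460/530 nm FRET emission ratio; % is set by controls: 0 for no effect and ±100 for the full control effect.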 The following applies: ME-180 (cervical carcinoma) SIE beta-lactamase reporter, IL-6 stimulated, 5 h; at 17.2 µM (top of the series) unless noted. In outline: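 Normalization used AC90 stimulation (300 pM IL-6) and AC90 inhibition (125 nM pan-JAK inhibitor at 40 pM IL-6). The underlying signal is SIE-driven beta-lactamase in ME-180 cells after 5 h IL-6 exposure with compound.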

In experiment [3] the target is Glucocorticoid receptor (Homo sapiens) (UniProt P04150). As to the kind of experiment: GR-GFP Redistribution (AID 450;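 active = compounds whose dose series gives a full or clear partial fitted curve of increased nuclear translocation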; note: potency is the fitted concentration of half-maximal effect).
Glucocorticoid receptor (Homo sapiens), sequence (P04150 whole entry, looked up): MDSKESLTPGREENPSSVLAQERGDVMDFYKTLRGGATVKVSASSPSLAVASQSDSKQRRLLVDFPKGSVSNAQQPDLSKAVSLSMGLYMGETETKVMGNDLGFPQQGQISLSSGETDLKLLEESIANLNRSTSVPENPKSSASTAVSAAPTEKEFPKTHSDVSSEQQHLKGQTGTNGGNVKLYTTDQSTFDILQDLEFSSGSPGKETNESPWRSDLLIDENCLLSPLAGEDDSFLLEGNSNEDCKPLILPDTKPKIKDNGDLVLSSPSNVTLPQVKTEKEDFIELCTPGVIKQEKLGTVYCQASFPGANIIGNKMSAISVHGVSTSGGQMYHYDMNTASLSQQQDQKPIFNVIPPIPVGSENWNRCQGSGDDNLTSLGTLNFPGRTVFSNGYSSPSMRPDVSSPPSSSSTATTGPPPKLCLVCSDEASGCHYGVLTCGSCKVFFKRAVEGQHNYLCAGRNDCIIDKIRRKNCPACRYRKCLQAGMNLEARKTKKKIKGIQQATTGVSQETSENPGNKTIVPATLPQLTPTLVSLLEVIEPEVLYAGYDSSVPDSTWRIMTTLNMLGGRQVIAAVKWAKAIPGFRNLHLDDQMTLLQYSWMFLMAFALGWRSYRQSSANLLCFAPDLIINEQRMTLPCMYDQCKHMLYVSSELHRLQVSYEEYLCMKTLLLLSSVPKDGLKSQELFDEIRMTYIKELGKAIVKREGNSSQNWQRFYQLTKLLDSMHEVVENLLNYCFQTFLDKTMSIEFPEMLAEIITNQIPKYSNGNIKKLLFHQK

Consider `CC1(C)Cc2nc3sc4c(N(CCO)CCO)ncnc4c3cc2CO1`, for which, in experiment [1], the activity change, negative = inhibition is 1.68%. Also, the activity, negative = inhibition in experiment [2] is -5.3%. In addition, the Potency in experiment [3] is greater than 20.6 µM.
As to `COc1ccc(/C(O)=C2\C(=O)C(=O)N(c3cc(C)on3)C2c2ccccc2OC)cc1C` (configuration not stated), the activity change, negative = inhibition in experiment [1] is -17.1%. Besides, the activity, negative = inhibition in experiment [2] is -23.5%. In addition, the Potency in experiment [3] was greater than 20.6 µM.
For the molecule `COc1cc(/C=N/O)ccc1OCc1ccc(C(=O)O)cc1`, the activity change, negative = inhibition in experiment [1] was -13.9%. Besides, the activity, negative = inhibition in experiment [2] was -11.7%. In addition, the Potency in experiment [3] was greater than 20.6 µM.
With `CCCCCCn1cc(C(=O)O)c(=O)c2ccccc21`, the activity change, negative = inhibition in experiment [1] was -9%. For the same molecule, in experiment [2], the activity, negative = inhibition is 8.19%. Moreover, the Potency in experiment [3] was greater than 20.6 µM.
In the case of `CN1CCN(C(=O)CSc2nc(-c3cccs3)ccc2C#N)CC1`, in experiment [1], the activity change, negative = inhibition is -11%. Moreover, the activity, negative = inhibition in experiment [2] was -1.05%. Moreover, the Potency in experiment [3] is greater than 20.6 µM.
In the case of `CC1(C)Cc2c(c(N3CCCCC3)[nH]c(=S)c2C#N)CS1`, the activity change, negative = inhibition in experiment [1] was 3.57%. Further, the activity, negative = inhibition in experiment [2] is -3.22%. Also, the Potency in experiment [3] is greater than 20.6 µM.
Take `CCOC(=O)C(C)Sc1nc(-c2cccs2)ccc1C#N` (configuration not stated): the activity change, negative = inhibition in experiment [1] was 7.21%. In addition, the activity, negative = inhibition in experiment [2] was -3.63%. In experiment [3], the Potency was greater than 20.6 µM.
Regarding `CC(C)COc1ccc(C(=O)OCCN2CCOCC2)c(O)c1`, in experiment [1], the activity change, negative = inhibition is 1.3%. In addition, the activity, negative = inhibition in experiment [2] was 0.653%. For the same molecule, the Potency in experiment [3] is greater than 20.6 µM.
As for `CC(=O)OCC(=O)[C@@]1(O)CC[C@H]2[C@@H]3CCC4=CC(=O)CC[C@]4(C)[C@H]3[C@@H](O)C[C@@]21C`, in experiment [1], the activity change, negative = inhibition was 11.1%. The activity, negative = inhibition in experiment [2] is -11.6%. Besides, in experiment [3], the Potency was greater than 20.6 µM.
In the same order, the values of `C=CCSc1nnc2n(CCc3ccccc3)c(=O)c3c4c(sc3n12)COC(C)(C)C4` are -23.5%, -18.1% and greater than 20.6 µM.
Regarding `Cc1ccc(S(=O)(=O)N2CCN(c3nc(C)c4c(c3C#N)CC(C)(C)OC4)CC2)cc1`, the activity change, negative = inhibition in experiment [1] was 1.26%. Moreover, in experiment [2], the activity, negative = inhibition was 89.5% [activator] (active). In addition, the Potency in experiment [3] was greater than 20.6 µM.
In the same order, the values of `Cc1ccccc1OCc1nc2ccccc2c(=O)n1NC(=O)c1ccco1` are 4.16%, 1.48% and greater than 20.6 µM.
In the same order, the values of `COc1ccc(/C=C/C2=NC(=C\N(C)C)/C(=O)O2)cc1` are -4.1%, -0.663% and greater than 20.6 µM.
Taken in the same sequence, the figures for `CCCc1cc(=O)oc2c(CN3CCCC3)c(O)c(Cl)cc12` were -8.98%, 0.152% and greater than 20.6 µM.
On to `COC(=O)c1ccc(C2C(C(=O)c3cc4ccccc4o3)=C(O)C(=O)N2CCCN(C)C)cc1` (configuration not stated), for which, in experiment [1], the activity change, negative = inhibition is -0.991%. For the same molecule, the activity, negative = inhibition in experiment [2] is -11.4%. Besides, the Potency in experiment [3] is greater than 20.6 µM.
In the case of `CCC1(C)Cc2c(sc3c2c(=O)n(C)c2nnc(SCC(=O)c4ccc(Cl)cc4)n32)CO1` (configuration not stated), the activity change, negative = inhibition in experiment [1] is -5.39%. Further, the activity, negative = inhibition in experiment [2] was -5.38%. Further, the Potency in experiment [3] is greater than 20.6 µM.
As to `COC(=O)CN(c1nc(C)c(Cl)c(OC)n1)S(=O)(=O)c1ccc(C)cc1`, the activity change, negative = inhibition in experiment [1] is 6.71%. Also, in experiment [2], the activity, negative = inhibition is 3.43%. For the same molecule, the Potency in experiment [3] was greater than 20.6 µM.
With `O=C(c1ccc(F)cc1)N1CCC(N2CCCCCC2)CC1`, the activity change, negative = inhibition in experiment [1] is -5.56%. For the same molecule, the activity, negative = inhibition in experiment [2] is -3.47%. The Potency in experiment [3] is greater than 20.6 µM.
Take `COc1ccc(CSC2=NCCN2)cc1Cl`: the activity change, negative = inhibition in experiment [1] is 15.6%. Besides, the activity, negative = inhibition in experiment [2] is 8.84%. Further, the Potency in experiment [3] is greater than 20.6 µM.
Consider `C=CCNc1nc(N2CCCCC2)c(C#N)c2c1CN(Cc1ccccc1)CC2`, for which the activity change, negative = inhibition in experiment [1] was 1.37%. Besides, the activity, negative = inhibition in experiment [2] was -3.92%. Further, the Potency in experiment [3] is greater than 20.6 µM.
Consider `Cc1ccc2cc(CN(C(=O)c3ccco3)c3ccccc3C)c(=O)[nH]c2c1`, for which the activity change, negative = inhibition in experiment [1] is -25.5%. Further, the activity, negative = inhibition in experiment [2] was -12.8%. Besides, the Potency in experiment [3] is greater than 20.6 µM.
As to `CCOC(=O)/C(C#N)=C1\Nc2ccccc2N=C1N(CC(C)C)CC(C)C`, the activity change, negative = inhibition in experiment [1] was 11.2%. For the same molecule, the activity, negative = inhibition in experiment [2] is -4.73%. For the same molecule, the Potency in experiment [3] is greater than 20.6 µM.
Turning to `c1ccc(N2CCN(c3nc(NCc4ccco4)c4ccccc4n3)CC2)cc1`, the activity change, negative = inhibition in experiment [1] is -16.8%. Moreover, the activity, negative = inhibition in experiment [2] is -28%. Moreover, in experiment [3], the Potency is greater than 20.6 µM.
For `CCC1CCCCN1c1nc(-c2cccc(OC)c2O)nc2ccccc12` (configuration not stated), the activity change, negative = inhibition in experiment [1] is -8.8%. In addition, the activity, negative = inhibition in experiment [2] is -4.92%. For the same molecule, in experiment [3], the Potency was greater than 20.6 µM.
On to `CC1(C)CC(=O)C(C=NCCN2CCN(CCc3ccccc3)CC2)=C(O)C1`, for which the activity change, negative = inhibition in experiment [1] is 2.91%. Also, in experiment [2], the activity, negative = inhibition was -3.07%. Besides, the Potency in experiment [3] was greater than 20.6 µM.
For `N#CCSc1nc2sc3c(c2c(=O)n1C1CCCCC1)CCCC3`, the activity change, negative = inhibition in experiment [1] was -7.41%. For the same molecule, the activity, negative = inhibition in experiment [2] was 6.22%. Besides, the Potency in experiment [3] was greater than 20.6 µM.
Regarding `CCCCN(CCCC)C(=O)CSc1nnc2n(C)c(=O)c3c4c(sc3n12)CCCC4`, the activity change, negative = inhibition in experiment [1] was -8.91%. In addition, the activity, negative = inhibition in experiment [2] is -16.8%. Further, the Potency in experiment [3] was greater than 20.6 µM.
For the molecule `CCCCSc1nnc2n(CCc3ccccc3)c(=O)c3c4c(sc3n12)COC(C)(C)C4`, the activity change, negative = inhibition in experiment [1] is -9.1%. Besides, the activity, negative = inhibition in experiment [2] was -12.7%. Further, the Potency in experiment [3] is greater than 20.6 µM.
Take `N#CC1=C2SCC(O)(c3ccccc3)N2C(=O)CC1c1ccccc1` (configuration not stated): the activity change, negative = inhibition in experiment [1] was -17.2%. For the same molecule, in experiment [2], the activity, negative = inhibition is -21.7%. Besides, the Potency in experiment [3] was greater than 20.6 µM.
